# Rows were chosen to be rich in hits. Some 18% of all compounds tested hit in one or more screens of this group.
# TDP1 cell noCPT: qHTS for Inhibitors of human tyrosyl-DNA phosphodiesterase 1 (TDP1): qHTS in cells in absence of CPT | AID 686978, 2013 | 420,000 tested, 15% active | Potency, µM (top dose mostly 46.2 µM), for inactives: at the top dose activity change, negative = growth inhibition, usual class: inhibitors | DT40 Tdp1-/- hTDP1 cells, no CPT, ATP luminescence, 48 h; note: potency is the fitted concentration of half-maximal effect; nearly all actives have a fitted effect of over 55% in size
#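 Chicken DT40 Tdp1-/- cells complemented with human TDP1, screened without camptothecin (DMSO vehicle only), 400 cells/well. Compounds pin-transferred, cells incubated at 37 °C for at least 48 hr. Growth read as ATP-dependent luminescence (CellTiter-Glo, 30 min at RT).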
# IL-1B inflam inh: inhibitors of inflammasome signaling (IL-1 beta secretion); activity change, % at 57.5 µM; THP-1 LPS/ATP IL-1B secretion, AlphaLISA, 16 h; stronger effect = lower value; 360,000 tested, 4.7% active; in the data active = activity change below about -50%; inconclusive = mostly about -30% to -49%
#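 THP-1 cells pretreated 1 hr with compounds (up to 57.5 uM final), then stimulated with LPS (250 ng/mL final) plus ATP (1.25 mM final); secreted IL-1B measured by AlphaLISA after 16 hr, decreased signal indicating inhibition.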
# VP16 counter: inhibits Gal4-VP16 luciferase reporter, ROR gamma counter-screen | Drosophila S2 Gal4-VP16 UAS-luciferase, luminescence, 20 h | Potency, µM (series often up to 53.6 µM), inactives show top-dose activity, negative = inhibition, usual class: inhibitors | 310,000 tested, 3.5% active | AID 2546;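 note: Gal4-VP16 expression switched on by copper sulfate through the metallothionein promoter; potency is the fitted concentration of half-maximal effect; nearly all actives have a fitted effect of over 50% in size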
# DT40 TDP1 CPT: DT40-hTDP1 cell growth loss with CPT; 420,000 tested, 12% active; Potency, µM (highest dose often 46.2 µM), without a hit: at the top dose activity change, negative = growth inhibition, usual class: inhibitors; chicken DT40 Tdp1-/-;hTDP1 cells + 20 nM CPT, ATP luminescence, 48 h; note: potency is the fitted concentration of half-maximal effect; nearly all actives have a fitted effect of over 55% in size
#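 Chicken DT40 Tdp1-/- cells complemented with human TDP1, 400 cells/well, exposed to compounds plus 20 nM camptothecin for at least 48 h at 37 C; viability read as ATP content by CellTiter-Glo luminescence.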
# LDHA inh: blocks human lactate dehydrogenase A; 480,000 tested, 0.15% active; purified LDHA, NADH/diaphorase-resazurin fluorescence; stronger effect = lower value; activity change, % (values are at about 110 or 230 µM); in the data active = activity change below about -30%; inconclusive = mostly about -25% to -30%;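 note: plate controls were DMSO wells for no effect and wells without enzyme for full effect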
#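 Remaining NADH was detected by diaphorase (0.133 mg/mL) converting 37 µM resazurin to fluorescent resorufin, read at 0 and 20 minutes. The preceding 5-minute room-temperature reaction used 2 nM LDHA, 0.2 mM sodium pyruvate and 0.06 mM NADH at pH 7.4.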
# RORg inh: blocks mouse ROR gamma transcriptional activity; Potency, µM (doses to about 53.6 µM), for the others: at the top dose activity change, negative = inhibition, actives largely listed as inhibitors; 310,000 tested, 5.4% active; Drosophila S2 Gal4-RORgamma UAS-luciferase reporter, 20 h; note: potency is the fitted concentration of half-maximal effect; nearly all actives have a fitted effect of over 60% in size
# Target sequence (P51450 whole entry, looked up, the tested form may be a part): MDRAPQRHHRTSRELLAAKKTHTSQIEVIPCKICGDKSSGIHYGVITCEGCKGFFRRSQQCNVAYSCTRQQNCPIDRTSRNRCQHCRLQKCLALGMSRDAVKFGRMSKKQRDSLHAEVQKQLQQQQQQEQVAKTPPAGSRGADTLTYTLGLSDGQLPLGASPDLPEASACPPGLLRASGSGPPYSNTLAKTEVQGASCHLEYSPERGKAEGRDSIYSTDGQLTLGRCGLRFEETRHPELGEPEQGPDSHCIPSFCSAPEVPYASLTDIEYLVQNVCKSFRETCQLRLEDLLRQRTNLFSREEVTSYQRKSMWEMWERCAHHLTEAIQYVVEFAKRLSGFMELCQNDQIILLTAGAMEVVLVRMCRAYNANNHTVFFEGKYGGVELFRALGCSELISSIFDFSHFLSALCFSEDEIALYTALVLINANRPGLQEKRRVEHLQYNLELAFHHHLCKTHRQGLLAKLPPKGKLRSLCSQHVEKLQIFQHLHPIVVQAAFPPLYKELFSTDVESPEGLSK
#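 Drosophila S2 cells stably expressing Gal4-DBD/mouse RORγ fusion under metallothionein promoter plus UAS-luciferase; compound 1 h, then 700 uM CuSO4 induction for 20 h at ambient temperature; inhibition read as reduced luminescence.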
# An asterisk follows results filed as active; ? = inconclusive; . = not tested or not shown; [ ] = another dose, or the depositor's remark. Unless noted, calls come from the whole dose curve; as a rule, active = well fitted curve in the direction sought with a large enough effect; inconclusive = small, poorly fitted or top-dose-only effect, or another doubt; inactive = no such curve, though single readings can be large; an effect the other way counts as inactive or inconclusive. Unless noted, % is set by controls: 0 for no effect and ±100 for the full control effect.
SMILES,TDP1 cell noCPT,IL-1B inflam inh,VP16 counter,DT40 TDP1 CPT,LDHA inh,RORg inh
COCCn1c(N2CCN(C)CC2)nc2c1c(=O)n(C)c(=O)n2C,.,.,.,.,5,.
Cc1ccc(C(=O)Nc2ccc3c(c2)OCO3)cc1S(=O)(=O)N1CCCC1,7.3µM*,-3,-12%,?,-6,?
CC1CCC(NC(=O)c2cccc(C#N)c2)CC1 (configuration not stated),.,.,.,.,2,.
COc1ccc(CN(C(=O)c2cccc(C#N)c2)C(C)C2CC2)cc1 (configuration not stated),.,.,.,.,11,.
O=S1(=O)CCOC[C@H](CC2CCCCC2)N1Cc1ccccc1F,20µM*,-16,1%,?,7,-2%
COc1cc2[nH]c(=O)n(CCCC(=O)N3CCN(c4cccc(C(F)(F)F)c4)CC3)c(=O)c2cc1OC,2.3µM*,.,.,4.6µM*,-16,.
Cc1cc(C)cc(COC(=O)c2cnc(C)cn2)c1,.,.,.,.,-6,.
Cc1ccnn1CCC(=O)N1CCCC(Nc2ccc(C(C)C)cc2)C1 (configuration not stated),16µM*,33,.,21µM*,3,.
O=C1[C@H]2CCC=C[C@H]2[C@H](c2ccccc2Br)N1Cc1ccccc1,?,-9,-3%,?,-2,18%
Cc1cccc(Cn2cnc3c2c(=O)n(C)c(=O)n3C)c1,.,.,.,.,9,.
CCn1c(/C=C/N(C(C)=O)c2ccccc2)[n+](CC)c2ccc(Cl)cc21,15µM*,13,-17%,16µM*,-21,-14%
CN(CC(=O)Nc1ccc(F)cc1)C(=O)COC(=O)Cc1n[nH]c(=O)c2ccccc12,.,.,.,.,9,.
COc1ccc(/C=C(\C#N)C(=O)C(C)(C)C)cc1OCc1cccc(C(F)(F)F)c1,.,.,.,.,0,.
COc1cc2c(cc1OC)-c1nnc(-c3ccco3)n1C1(CCCC1)C2,18µM*,-22,1%,?,-3,51%
O=C(c1ccc(Cn2c(=S)[nH]c3ccc(N4CCOCC4)cc3c2=O)cc1)N1CCN(c2ccc(F)cc2)CC1,16µM*,-8,0%,16µM*,-13,?
CCCCc1ccc(NC(=S)N2CCN(c3ccccn3)CC2)cc1,?,-16,?,15%,-16,16µM*
COc1cc(C(=O)Nc2cccc(S(=O)(=O)N3CCCC3)c2)c([N+](=O)[O-])cc1OC,?,10,.,-13%,-2,.
Cc1ccc(S(=O)(=O)N2CCC(C(=O)Nc3ccncc3)CC2)cc1,?,14,.,?,-3,.
COc1ccc(OC)c(Nc2cc(C)nc3ccc(C)cc23)c1,5.2µM*,-77*,.,4.6µM*,-13,.
CCOC(=O)c1c(CSc2ccccc2)n(C)c2ccc(O)c(CN3CCN(C)CC3)c12,?,0,0%,?,2,-7%
Cc1cccc(C(=O)N(Cc2nc3ccccc3c(=O)[nH]2)C2CCCC2)c1,26µM*,-19,0%,?,1,28%
CCOC(=O)C(Sc1cc(-c2ccccc2)nc2ncnn12)C(C)=O (configuration not stated),18µM*,-19,2.8µM*,?,-6,0.63µM*
O=C(NNC(=O)c1cnccn1)c1ccc(Cl)c(Cl)c1,3.7µM*,166,10µM*,7.3µM*,0,6.3µM*
CCCCC(=O)Nc1ccc2nc(N3CCN(C(=O)OCC)CC3)cc(C(=O)O)c2c1,.,.,.,.,40,.
COc1cccc(C(=O)O/N=C(\N)Cc2ccc(Cl)cc2)c1,?,-9,13µM*,?,-4,-38%
SMILES,TDP1 cell noCPT,IL-1B inflam inh,VP16 counter,DT40 TDP1 CPT,LDHA inh,RORg inh
Oc1ccccc1C(Nc1nccs1)c1ccc2cccnc2c1O (configuration not stated),2.6µM*,68,5µM*,3.7µM*,4,?
Cc1ccc(C)c(NC(=O)CSc2ncc3c(n2)-c2ccc(Cl)cc2N(C)S3(=O)=O)c1,18µM*,.,.,?,4,.
Cc1nn(C)cc1CN1CCCC(C(=O)c2ccc(-c3ccccc3)c(F)c2)C1 (configuration not stated),18µM*,-57*,2%,18µM*,-6,29%
COc1ccc(NC(=O)CN2C(=O)NC3(CCCCCCC3)C2=O)cc1,-27%,-11,.,-15%,-8,.
O=[N+]([O-])c1cc(-c2nc(-c3ccncc3)no2)ccc1Cl,?,-118*,?,10µM*,3,?
Cc1ccc(C2NC(=O)CCC2[N+](=O)[O-])cc1 (configuration not stated),?,-12,-23%,18µM*,-7,19%
COc1ccccc1-c1noc(CCCC(=O)Nc2ccc(S(=O)(=O)N3CCOCC3)cc2)n1,.,.,.,.,-1,.
S=C(NCCC1=CCCCC1)Nc1ccc(Br)cc1,.,.,.,.,-5,.
Oc1ccc(-c2nc3cc(C(F)(F)F)ccc3s2)cc1,.,.,.,.,3,.
COc1ccc(NC(=O)CSc2nnc3c(C)cc4ccccc4n23)cc1,8%,.,.,10%,-6,.
O=C(Nc1cccc([N+](=O)[O-])c1)NN1CCCCCC1,18µM*,?,.,?,6,.
Cc1ccc(SCCN2CCN(CCc3ccccc3)CCC2=O)cc1,16µM*,-1,8%,16µM*,-6,0%
CN(C)CCNC(=O)c1ccc2c(=O)n(Cc3ccc(Cl)cc3)c(=S)[nH]c2c1,29µM*,-63*,?,21µM*,-2,?

# Source: PubChem (National Center for Advancing Translational Sciences (NCATS))
